Measured values from PubChem BioAssay (Tox21).
Unmarked numbers belong to inactive results. Active and inactive are the calls of the source. The call rests on the fitted dose curve; in most records, active means well fitted curve in the direction sought with a large enough effect in the repeat runs; inconclusive means weak or mixed curves; inactive means flat fitted curve, though single readings scatter.

experiment: qHTS assay to test for compound auto fluorescence at 460 nm (blue) in HEK293 cell free culture (AID 720681); conditions: cell-free medium, autofluorescence 405/460 nm (blue); series mostly up to 91.3 µM; fluorescence, % of fluorescent control: at the top concentration
Text: U.S. Tox21 Program National Center for Advancing Translational Sciences [NCATS] NIH Chemical Genomics Center [NCGC] U.S. Environmental Protection Agency [EPA] National Institutes of Environmental Health Sciences [NIEHS] National Toxicology Program [NTP] U.S. Food and Drug Administration [FDA] Tox21 Assay Overview: Compound auto fluorescence often interferes with screening of the compound library against various biological targets and signaling pathways. Some of these compounds may have fluorophoric properties. Such properties may interfere with the assay outputs resulting in false positives and/or negatives. To decrease such complications and ensure the compound activities are relevant in terms of biological response, the Tox21 10K compound library was screened for auto fluorescence. From the fluorophores used as reporter signals in our screening assays, the auto fluorescence equivalencies of compounds against three fluorophores have been evaluated: Triamterene, Fluorescein and Rose Bengal sodium for blue, green and red fluorescence, respectively. The fluorescence intensities were measured using Excitation/Emission wavelengths at 405/460nm, 485/535nm and 540/590nm for blue, green and red labels, respectively. This assay includes the blue fluorescence data.
Tox21 Assay Protocol Summary: 5 uL of culture medium (DMEM containing 10% FBS) per well was dispensed into black wall/clear bottom 1536-well plates using a Multidrop Combi Dispenser (ThermoFisher Scientific, Waltham, MA). After 23 nL compound or DMSO vehicle was transferred into assay plate by a pintool work station (Kalypsys, San Diego, CA), fluorescence intensities in the assay plates were measured by an Envision (PerkinElmer, Shelton, CT) plate reader using three labels for measuring blue, green and red fluorescence at […] 460, 535 and 590nm respectively.
On the % scale 0 is the no-effect control and ±100 the full control effect.

Row | SMILES | fluorescence, % of fluorescent control | outcome
1 | O=S(=O)(Cl)Cl | -0.0141% | –
2 | CCCCC(CC)COC(=O)c1c(Br)c(Br)c(Br)c(Br)c1C(=O)OCC(CC)CCCC (stereo not given) | 0.951% | –
3 | COC(=O)C1(O)c2ccccc2-c2ccccc21 | 0.0627% | –
4 | O=C1NC(=O)C(=O)C(=O)N1 | 0.0772% [at 95.7 µM] | –
5 | CCc1ccccc1N | 0.0557% | –
6 | CCCC(C)(COC(N)=O)COC(=O)NC(C)C (stereo not given) | – | inactive
7 | COc1ccc2c(c1OC)C(=O)O[C@H]2[C@@H]1c2cc3c(cc2CCN1C)OCO3 | 0.555% [at 46 µM] | –
8 | Cc1nc2ccccc2c(=O)n1-c1ccccc1Cl | -0.0846% | –
9 | c1ccc2c(c1)-c1cccc3cccc-2c13 | – | inactive
10 | CC(C)(C)N(NC(=O)c1ccc(Cl)cc1)C(=O)c1ccccc1 | 0.0763% | –
11 | c1ccc2sc(SNC3CCCCC3)nc2c1 | – | inactive
12 | Nc1c(Br)cc(Br)c2c1C(=O)c1ccccc1C2=O | -0.168% [at 18.6 µM] | –
13 | CN[C@@H](C)[C@H](O)c1ccccc1 | 0.0477% [at 46 µM] | –
14 | CC(C)(c1ccccc1)c1cc(-n2nc3ccccc3n2)c(O)c(C(C)(C)c2ccccc2)c1 | -0.205% [at 46 µM] | –
15 | CC(C)[C@@H](C(=O)O[C@@H](C#N)c1cccc(Oc2ccccc2)c1)c1ccc(Cl)cc1 | – | inactive
16 | CCC(C)(C)c1ccc(O)c(C(C)(C)CC)c1 | – | inactive
17 | C=CC(=O)NC(C)(C)CC(C)=O | 0.0806% | –
18 | CC(C)(C)c1ccc(CCOc2ncnc3ccccc23)cc1 | -0.0686% | –
19 | CCOC(=O)c1cncn1C(C)c1ccccc1 (stereo not given) | -0.0565% [at 18.6 µM] | –
20 | COC1=CC(=O)O[C@@H](/C=C/c2ccc3c(c2)OCO3)C1 | 0.146% | –

Row | SMILES | fluorescence, % of fluorescent control | outcome
21 | O=C(NC(=O)c1cc(F)c(F)cc1Cl)Nc1cc(F)ccc1N1CCC(C(=O)O)CC1 | 0.0246% [at 46 µM] | –
22 | C=CCOC(=O)C(C)(C)OC(=O)c1cc(-n2c(=O)cc(C(F)(F)F)n(C)c2=O)ccc1Cl | 0.114% | –
23 | Clc1ccc2ccccc2c1 | -0.197% [at 95.7 µM] | –
24 | O=CC=O | – | inactive
25 | [Cl-].[Cl-].[Hg+2] | – | inactive
26 | CCCCCCCCCCCCCCCl | 0.0546% | –
27 | Clc1ccccc1 | 0.0418% | –
28 | O=[N+]([O-])/C=C/c1ccccc1 | – | inactive
29 | CCCCC(CC)CO[N+](=O)[O-] (stereo not given) | 0.0716% | –
30 | NC(=O)CF | 0.129% | –
31 | C[N+](C)(C)CC1CO1 (stereo not given) | 0.104% | –
32 | CC(C)CCCCCCCOC(=O)c1ccccc1C(=O)OCCCCCCCC(C)C | -0.256% | –
33 | C[N+]1(CCF)[C@@H]2CC[C@H]1CC(OC(=O)C(O)(c1ccccc1)c1ccccc1)C2 (stereo not given in full) | -0.0244% [at 46 µM] | –
34 | C[C@H]1O[C@H](OC2[C@@H](O)[C@@H](O)C(O)[C@H](O)[C@H]2O)[C@@H](N)C[C@@H]1N=C(N)C(=O)O (stereo not given in full) | 0.086% | –
35 | CCCCC#N | -0.0352% | –
36 | OCCCl | -0.005% | –
37 | O=C(O)C(Cl)(Cl)Br | 0.003% | –
38 | O=S(=O)(c1ccccc1)c1ccccc1 | 0.101% | –
39 | O=C(NCNC(=O)NC1C(=O)NC(=O)N1CO)NC1C(=O)NC(=O)N1CO (stereo not given) | – | inactive
40 | C[N+](C)(C)CCOC(=O)C(O)(c1ccccc1)c1ccccc1 | -0.0317% [at 46 µM] | –
